# From PubChem BioAssay
# An excerpt weighted towards active compounds, which were near 19% of everything screened.
# Pf growth 48h: inhibits P. falciparum growth in the first generation, 48 h | P. falciparum luciferase growth in erythrocytes, 48 h | Potency, µM (series often up to 28.7 µM), for inactives: at the top dose activity change, negative = inhibition, actives largely listed as inhibitors | 310,000 compounds, 5.9% hits | AID 504832; also: potency is read from the fitted curve at half-maximal effect; % is scaled to controls: 0 for no effect and ±100 for the full control effect
#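 Compounds are pin-transferred into medium, infected erythrocytes (2% hematocrit, 0.1% parasitemia final) are added, and plates sit one parasite generation at 37 C in 5% CO2. Detection reagent is then added and luminescence measured.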
# CHX counter: counter-screen hit for Shiga toxin inhibitors, cycloheximide; max response, %; 300,000 compounds, 12% hits; cell reporter, cycloheximide protein synthesis inhibition counterscreen; in the data active = max response mostly above about 13%, no sharp cut-off; inactive = mostly below about 14%; also: read at 38.3 µM for the half of the compounds with a filed dose; 0% is about no effect
# AMA1-RON2 inh: disrupts binding of P. falciparum AMA1 to RON2. Potency, µM (highest dose often 58.2 µM), inactives show at the highest dose activity change, negative = inhibition, hits mostly inhibitors. AlphaScreen AMA1-biotinylated RON2 peptide binding. AID 720542. 360,000 compounds, 0.2% hits;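 also: potency is read from the fitted curve at half-maximal effect; 0% = vehicle wells and -100% = peptide control; nearly all actives have a fitted effect of over 45% in size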
#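 AMA1 (3D7) with his tag at 25 nM final met compounds first, then biotinylated RON2 peptide at 25 nM; detection used donor plus acceptor beads, 10 µg/mL apiece, read by AlphaScreen after 30 min at room temperature.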
# Pf growth 96h: inhibits malaria parasite growth, 96 h; P. falciparum luciferase reporter growth, 96 h; Potency, µM (top dose mostly 28.7 µM), inactives show top-dose activity change, negative = inhibition, usual class: inhibitors; 320,000 compounds, 6.9% hits; AID 504834; also: potency is read from the fitted curve at half-maximal effect; % is scaled to controls: 0 for no effect and ±100 for the full control effect
#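 P. falciparum expressing integrated firefly luciferase, in erythrocytes at 2% hematocrit, 0.05% parasitemia, incubated with compounds 96 h at 37 C, 5% CO2. Growth inhibition read as loss of luminescence; two-generation exposure targets delayed-death apicoplast inhibitors.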
# Shiga toxin inh: blocks Shiga toxin action in Vero cells. Vero cells, Shiga toxin protein synthesis inhibition reporter. inhibition, % at 38.7 µM. 290,000 compounds, 9.2% hits; in the data active = inhibition mostly above about 28%, no sharp cut-off; inactive = mostly below about 43%; also: 0% is about no effect
# SARS PLpro yeast: inhibitors of SARS-CoV papain-like protease in yeast; 330,000 compounds, 0.19% hits; Potency, µM (highest dose often 32.9 µM), for the others: top-dose activity, positive = growth rescue, actives largely listed as activators; S. cerevisiae expressing SARS-CoV PLpro, growth rescue; AID 485353; calls by dose curve; also: potency is read from the fitted curve at half-maximal effect; 0% is about no effect; nearly all actives have a fitted effect of over 55% in size
# The depositor's hits bear a star; ? = inconclusive; . = no result shown; + = active, no number; [ ] = another dose, or the depositor's remark. Unless noted, calls follow the shape of the dose curve; as a rule, active = well fitted curve in the direction sought with a large enough effect; inconclusive = small, poorly fitted or top-dose-only effect, or another doubt; inactive = no such curve, though single readings can be large; an effect the other way counts as inactive or inconclusive.
SMILES,Pf growth 48h,CHX counter,AMA1-RON2 inh,Pf growth 96h,Shiga toxin inh,SARS PLpro yeast
COCCN(CC(=O)Nc1cccc(C)c1C)C(=O)c1oc2c(Cl)cccc2c1C,9.3µM*,.,8%,?,.,-1%
CC1(C)CC(=O)C2=C(C1)N=C1SCCC(=O)N1C2c1cccc([N+](=O)[O-])c1 (stereo not given),268%,-9,-2%,-17%,8,0%
COC(=O)c1cc2ccsc2n1Cc1cccc(F)c1,-1%,6,28%,?,17,-26%
O=C(Nc1ncc(Cc2ccccc2)s1)C1CCCO1 (stereo not given),264%,34*,0%,397%,63*,-24%
COc1ccc(C(=O)NCCC2=CCCCC2)cc1[N+](=O)[O-],21%,24*,-3%,25%,41*,1%
COC(=O)c1ccc(-c2ccc(OC)c(C3C4C=CCC(C)C4C(=O)N3Cc3ccccc3)c2)cc1 (stereo not given),.,-1,.,.,22,.
C/C(=N\NC(=O)c1ccccc1Cl)c1c(O)n(C2CCCCC2)c(=O)[nH]c1=O,-2%,32*,96%,-4%,35*,-4%
Nc1nc(/C(=C/CC(=O)O)C(=O)NC2C(=O)N3C(C(=O)O)=CCSC23)cs1 (stereo not given),-3%,.,.,-5%,.,.
CCOc1ccc(-n2c(SCc3ccc([N+](=O)[O-])cc3)nnc2-c2ccc(OC)cc2)cc1,?,5,-12%,8.3µM*,-1,6%
COc1ccccc1N=Nc1ccc(O)c2ncccc12,2.9µM*,62*,-73%,2%,90*,3%
N=c1c2c(n(Cc3ccc([N+](=O)[O-])cc3)c3c1CCC3)CCCC2,?,-3,-3%,10µM*,-10,0%
Cc1cc(C(=O)COC(=O)C(C)NC(N)=O)c(C)n1Cc1ccco1 (stereo not given),24%,35*,0%,16%,94*,1%
O=C(Nc1cccc(C(F)(F)F)c1)c1csc([C@@H]2O[C@H](CO)[C@H](O)[C@H](O)[C@H]2O)n1,.,.,4%,.,.,.
Cc1ccc2cc3c(N)c(C(=O)Nc4c(C)[nH]c(=O)[nH]c4=O)sc3nc2c1,3%,-2,-6%,?,-10,19%
CC1(C)Cc2c(c(N3CCOCC3)nc3sc4c(NCCN)ncnc4c23)CO1,.,.,-4%,.,.,.
CCCCOc1ccc(CSc2n[nH]c(C)n2)cc1,?,33*,26%,6%,93*,-35%
O=C(CNC(=S)N(Cc1ccccc1)Cc1cccnc1)NC1CCCC1,1%,4,-26%,-5%,-16,?
COC(=O)c1cccc(NC(=O)c2cc(OC)c(OC)c(OC)c2Br)c1,6%,5,-2%,277%,20,-17%
CCC1CCCCN1CCCNC(=O)c1ccc2c(c1)c(C)c(C)n2C (stereo not given),?,0,0%,12%,-6,13%
COc1cc(/C=C2/NC(=O)N(c3cccc(Cl)c3)C2=O)ccc1O,7.4µM*,30,4%,?,23*,1%
COC(=O)CSc1cnc2ccccc2n1,3%,-5,0%,-4%,-5,.
CC(NCCCOc1cccc2ccccc12)c1ccccc1 (stereo not given),?,-6,-8%,?,.,-4%
O=C(NCCc1ccccc1)c1ccccc1NC(=O)C1CCCCC1C(=O)O (stereo not given),55%,29*,.,135%,56*,10%
CC1CCN(c2c(NCc3ccc(C(=O)NCc4ccco4)cc3)c(=O)c2=O)CC1,-21%,-2,9%,?,-9,5%
COc1ccc(-c2nsc3c(N4CCCCC4)ncnc23)cc1,185%,58*,4%,?,100*,1%
SMILES,Pf growth 48h,CHX counter,AMA1-RON2 inh,Pf growth 96h,Shiga toxin inh,SARS PLpro yeast
COc1ccc(OC)c(S(=O)(=O)N2CCCC(C(=O)N3CCCCCC3)C2)c1 (stereo not given),-12%,-3,15%,?,19,-5%
c1ccc(-c2nc3nonc3c3nc4ccccc4n23)cc1,-5%,-2,-4%,13µM*,-20,-1%
CCOC(=O)c1cccc(NC(=O)c2c(N)n(C)c(=O)[nH]c2=O)c1,.,.,16%,.,.,.
COc1cc([C@@H]2Oc3cc(C4Oc5cc(O)cc(O)c5C(=O)[C@H]4O)ccc3O[C@H]2CO)ccc1O (stereo not given in full),10µM*,.,35%,13µM*,.,.
O=C(Nc1nonc1NC(=O)c1cccs1)c1cccs1,6%,5,-8%,-15%,20,2%
Cc1nc(-c2ccccc2)c(-c2ccncc2)o1,.,-2,.,.,-10,.
Cc1cc(/C=C2\SC(=S)N(C)C2=O)c(C)n1-c1ccc(O)cc1,68%,52*,-15%,0%,70*,-5%
Cc1ccc(C(=O)NCC2CCCN2S(=O)(=O)c2cccs2)cc1C (stereo not given),?,.,9%,?,.,1%
C=CCn1c(O)c(C(C)=NCCC(c2ccccc2)c2ccccc2)c(=O)[nH]c1=O,-13%,-2,19%,12µM*,-13,9%
CC(C)NCC(O)COc1ccc2c(c1)CCC2 (stereo not given),-3%,32*,15%,17%,110*,9%
CCOC(=O)c1c(NC(=O)CN2C(=O)NC3(CCCC3)C2=O)sc(C)c1CC,?,.,-16%,?,.,4%
COc1ccc2ccccc2c1/C=N/Nc1cccc(C(=O)O)c1,65%,72*,-10%,7%,134*,1%
CCn1c(-c2cc(-c3cc(OC)ccc3OC)nc3ccccc23)n[nH]c1=S,.,11,?,0.37µM*,-11,5%
CC(=O)Nc1c(C)nn(-c2ccc(C)c(C)c2)c1C,34%,3,-13%,8%,-9,4%
CCC1(CC)N=C(c2ccccc2)C(=S)N1,?,-7,7%,?,17,29%
NC(=O)C1CCN(C(=O)CSCc2ccccc2Cl)CC1,7%,16,-2%,-4%[5.75 µM],5,9%
COc1ccc(CCN(C)C(=O)c2cc(S(=O)(=O)N3CCCCC3)ccc2Cl)cc1OC,13µM*,.,59%,?,.,3%
CCN1CCN(c2ccc(S(=O)(=O)N3CCCCC3)cc2NC(=O)Cc2ccc(OC)cc2)CC1,9.3µM*,7,-3%,5.9µM*,10,3%
COCCn1c(=NC(=O)C(C)(C)C)sc2cc([N+](=O)[O-])ccc21,39%,19*,-5%,91%,9,14%
CCOc1cc2c3c(c1)C1(C(=O)N3C(C)(C)C=C2C)C(C#N)=C(N)Oc2cc(O)ccc21 (stereo not given),4.7µM*,-3,-2%,.,-23,-3%
CCC(N)C12CC3CC(CC(O)(C3)C1)C2 (stereo not given),-10%,-3,11%,-31%,2,17%
COCCOC(=O)N1CCCCC1c1cc(C(=O)Nc2cccc3c2CCCC3)no1 (stereo not given),.,.,-8%,.,.,.
CCN1C(=O)[C@H]2[C@@H](c3ccc(-c4ccc(Cl)c(Cl)c4)cc3)N[C@@](CC(C)C)(C(=O)OC)[C@H]2C1=O,12µM*,.,-1%,4.7µM*,.,6%
COc1cccc(Cn2c(C3CC3)nc3ccc(NC(=O)c4ccco4)cc3c2=O)c1,3.7µM*,12,.,.,30,-7%
CN1CCN(C(=O)CSc2nc(-c3cccs3)cc(-c3cccs3)c2C#N)CC1,?,-1,4%,2.1µM*,-6,0%
